Hits are enriched below; roughly 1.2% of the tested compounds scored in any of these assays.
GSH fluor – compound fluoresces at 488/530 nm on GSH beads; GSH beads flow cytometry, compound fluorescence 488/530 nm; stronger effect = higher value; fluorescence (KMESF) at 10 µM; 190,000 compounds, 0.25% hits; AID 1776; in the data active = fluorescence above about 89;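 also: glutathione beads carrying GST-tagged Bcl family fusion proteins plus one bare bead set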
RGS4-Gao reg – human RGS4-Galphao interaction regulation | P09471 | Multiplexed bead flow cytometry, RGS4-Galphao binding; actives lie on both sides | binding response (% of control), % at 10 µM | 220,000 compounds, 0.33% hits | AID 1415; in the data active = binding response below about 49% or above about 150%; inactive = in between;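 also: fluorescent Galphao activated with aluminum fluoride binding bead-coupled RGS4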
Target sequence (P09471 whole entry, looked up): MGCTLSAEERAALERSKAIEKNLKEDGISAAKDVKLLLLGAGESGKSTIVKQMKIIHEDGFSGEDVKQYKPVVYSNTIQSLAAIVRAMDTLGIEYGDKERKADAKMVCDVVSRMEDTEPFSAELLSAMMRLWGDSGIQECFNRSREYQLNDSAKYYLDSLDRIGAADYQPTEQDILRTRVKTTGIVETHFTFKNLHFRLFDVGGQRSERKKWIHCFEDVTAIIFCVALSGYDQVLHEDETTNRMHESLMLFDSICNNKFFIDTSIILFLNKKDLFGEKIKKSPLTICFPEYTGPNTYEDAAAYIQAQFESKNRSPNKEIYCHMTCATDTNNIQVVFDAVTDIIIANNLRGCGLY
RGS16-Gao – modulates binding between human RGS16 and Galphao; O15492+P09471; bead-based flow cytometry RGS16-Galphao binding, fluorescence; actives lie on both sides; binding response (% of control), % at 10 µM; 220,000 compounds, 0.38% hits; AID 1441; call rule not given here;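 also: Galphao activated by GDP with aluminum fluoride before binding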
Target sequence (O15492 whole entry, looked up): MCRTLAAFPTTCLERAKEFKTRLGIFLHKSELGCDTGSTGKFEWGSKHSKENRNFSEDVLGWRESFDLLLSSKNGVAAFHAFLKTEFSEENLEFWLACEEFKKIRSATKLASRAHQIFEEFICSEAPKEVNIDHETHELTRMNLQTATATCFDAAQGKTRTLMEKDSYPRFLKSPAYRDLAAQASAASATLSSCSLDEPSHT
Target sequence (P09471 whole entry, looked up): as the sequence (P09471 whole entry, looked up) above
Avidin bead fluor – avidin bead compound fluorescence profile; Avidin beads, compound fluorescence 488/530 nm, flow cytometry; stronger effect = higher value; fluorescence (KMESF) at 10 µM; 220,000 compounds, 0.38% hits; in the data active = fluorescence above about 47
RGS8-Gao – regulators of human RGS8-Galphao interaction. P09471. multiplexed bead flow cytometry, RGS8-Galphao binding; actives lie on both sides. response (percent of control binding), % at 10 µM. 220,000 compounds, 0.34% hits. AID 1423; in the data active = response below about 60% or above about 140%; inactive = in between;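 also: Galphao activated as the GDP aluminium fluoride complex binding bead-coupled RGS8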
RGS7-Gao reg – human RGS7-Galphao interaction regulation; P09471; Multiplexed bead flow cytometry, RGS7-Galphao binding; actives lie on both sides; binding response (% of control), % at 10 µM; 220,000 compounds, 0.35% hits; in the data active = binding response below about 49% or above about 150%; inconclusive = no clear call, values can overlap the other calls; inactive = in between;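 also: fluorescent Galphao held in activated GDP-AlF4 state binding bead-coupled RGS7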
A number is an active result.

Results for Cc1cc2cc(C)c3nnc(SCC(=O)N4CCc5ccccc54)n3c2cc1C ?
GSH fluor: inactive; RGS4-Gao reg: 22; RGS16-Gao: 1.3; Avidin bead fluor: inactive; RGS8-Gao: 12; RGS7-Gao reg: 14

How did CC1(C(=O)OCC(=O)Nc2ccc3ccccc3c2)CC1(Cl)Cl (configuration not stated) do in these assays?
GSH fluor: inactive; RGS4-Gao reg: inactive; RGS16-Gao: inactive; Avidin bead fluor: inactive; RGS8-Gao: inactive; RGS7-Gao reg: inconclusive

Results for Cc1ccc(-c2nc3sc4c(c3c(=O)n2N)CC(C)(C)OC4)cc1 ?
GSH fluor: inactive; RGS4-Gao reg: inactive; RGS16-Gao: inactive; Avidin bead fluor: 55; RGS8-Gao: inactive; RGS7-Gao reg: inactive

What do the screens show for `Cc1cc(/C=C2\SC(=S)N(C)C2=O)c(C)n1-c1cccc(O)c1`?
RGS4-Gao reg: inactive; RGS16-Gao: inactive; Avidin bead fluor: inactive; RGS8-Gao: inactive; RGS7-Gao reg: inconclusive

What do the screens show for `CCOc1ccc(NC(=O)N(C2CCCC2)C2CCN(C(C)=O)CC2)cc1`?
GSH fluor: inactive; RGS4-Gao reg: inactive; RGS16-Gao: inactive; Avidin bead fluor: inactive; RGS8-Gao: inactive; RGS7-Gao reg: inactive

What do the screens show for `Cc1c(N=Cc2ccc[nH]2)c(=O)n(-c2ccccc2)n1C`?
GSH fluor: inactive; RGS4-Gao reg: inactive; RGS16-Gao: inactive; Avidin bead fluor: 56; RGS8-Gao: inactive; RGS7-Gao reg: inactive

How did CCOc1cccc(C(=O)NNC(=O)CCC(=O)O)c1 do in these assays?
GSH fluor: inactive; RGS4-Gao reg: inactive; RGS16-Gao: inactive; Avidin bead fluor: inactive; RGS8-Gao: inactive; RGS7-Gao reg: inactive

Results for O=C(c1ccc(CN2CCOCC2)cc1)N1CCC(Cc2ccccc2)CC1 ?
GSH fluor: inactive; RGS4-Gao reg: inactive; RGS16-Gao: inactive; Avidin bead fluor: 91; RGS8-Gao: inactive; RGS7-Gao reg: inactive

Results for CC1(C)Cc2c(C#N)c(SCC(=O)c3ccccc3)nc(N3CCOCC3)c2CS1 ?
GSH fluor: inactive; RGS4-Gao reg: inactive; RGS16-Gao: inactive; Avidin bead fluor: 49; RGS8-Gao: inactive; RGS7-Gao reg: inactive

What do the screens show for `COC(=O)c1ccc(Cl)c(NC(=O)NC23CC4CC(CC(C4)C2)C3)c1`?
GSH fluor: inactive; RGS4-Gao reg: inactive; RGS16-Gao: inactive; Avidin bead fluor: inactive; RGS8-Gao: inactive; RGS7-Gao reg: inactive

How did COc1ccc(Oc2cc(C(F)(F)F)cnc2C(N)=O)cc1 do in these assays?
GSH fluor: inactive; RGS4-Gao reg: inactive; RGS16-Gao: inactive; Avidin bead fluor: inactive; RGS8-Gao: inactive; RGS7-Gao reg: inactive

How did N=C1/C(=C/c2cccn2Cc2ccc(Cl)cc2)C(=O)N=C2SC=CN12 do in these assays?
GSH fluor: inactive; RGS4-Gao reg: inactive; RGS16-Gao: inactive; Avidin bead fluor: inactive; RGS8-Gao: inactive; RGS7-Gao reg: inactive

What do the screens show for `Cc1onc(-c2c(F)cccc2Cl)c1C(=O)O/N=C(\N)c1ccc([N+](=O)[O-])o1`?
RGS4-Gao reg: inactive; RGS16-Gao: inactive; Avidin bead fluor: inactive; RGS8-Gao: inactive; RGS7-Gao reg: inconclusive

What do the screens show for `O=C1c2cc(S(=O)(=O)NCCCO)ccc2-c2ccc(S(=O)(=O)NCCCO)cc21`?
GSH fluor: 251; RGS4-Gao reg: inactive; RGS16-Gao: inactive; Avidin bead fluor: inactive; RGS8-Gao: inactive; RGS7-Gao reg: inactive

Results for COc1ccc(C(=O)N/N=C(\C)CC(=O)Nc2cccc(C(F)(F)F)c2)cc1 ?
RGS4-Gao reg: inactive; RGS16-Gao: inactive; Avidin bead fluor: 69; RGS8-Gao: inactive; RGS7-Gao reg: inconclusive

What do the screens show for `CCCS(=O)(=O)c1ccc(COC(=O)c2ccc(NC(C)=O)cc2)cc1`?
GSH fluor: inactive; RGS4-Gao reg: inactive; RGS16-Gao: inactive; Avidin bead fluor: inactive; RGS8-Gao: inactive; RGS7-Gao reg: inactive

What do the screens show for `CCOC(=O)c1c(C)[nH]c(C(=O)Cn2nnc(-c3ccccc3)n2)c1C`?
GSH fluor: 265; RGS4-Gao reg: inactive; RGS16-Gao: inactive; Avidin bead fluor: inactive; RGS8-Gao: inactive; RGS7-Gao reg: inactive

Results for C[C@@]12CC(=O)NC1N(C(=O)c1ccccc1)C(c1ccccc1OC(=O)c1ccccc1)C2 (some centres not stated) ?
GSH fluor: 250; RGS4-Gao reg: inactive; RGS16-Gao: inactive; Avidin bead fluor: inactive; RGS8-Gao: inactive; RGS7-Gao reg: inactive

How did N#Cc1c(-c2ccccc2)ccn(Cc2ccc(Cl)cc2)c1=O do in these assays?
GSH fluor: inactive; RGS4-Gao reg: inactive; RGS16-Gao: inactive; Avidin bead fluor: 49; RGS8-Gao: inactive; RGS7-Gao reg: inactive

What do the screens show for `CCN(CC)CCNc1nc(-c2ccco2)c2c(c1C#N)CC(C)(C)OC2`?
GSH fluor: inactive; RGS4-Gao reg: inactive; RGS16-Gao: inactive; Avidin bead fluor: 48; RGS8-Gao: inactive; RGS7-Gao reg: inactive

How did Cc1nc2cc(NC(=O)N3CC4(C)CC3CC(C)(C)C4)ccc2n1C (configuration not stated) do in these assays?
GSH fluor: inactive; RGS4-Gao reg: inactive; RGS16-Gao: inactive; Avidin bead fluor: 48; RGS8-Gao: inactive; RGS7-Gao reg: inactive

What do the screens show for `CCOC(=O)/C(=N/Nc1ccc(C)cc1)S(=O)(=O)c1ccc(Cl)cc1`?
GSH fluor: inactive; RGS4-Gao reg: inactive; RGS16-Gao: inactive; Avidin bead fluor: inactive; RGS8-Gao: inactive; RGS7-Gao reg: inactive

How did O=C(NC1=NCCS1)c1sc2cc(Cl)cc(Cl)c2c1Cl do in these assays?
GSH fluor: inactive; RGS4-Gao reg: inactive; RGS16-Gao: inactive; Avidin bead fluor: inactive; RGS8-Gao: inactive; RGS7-Gao reg: inactive

How did CNc1nc(C23CC4CC(CC(C4)C2)C3)cs1 do in these assays?
GSH fluor: inactive; RGS4-Gao reg: inactive; RGS16-Gao: inactive; Avidin bead fluor: inactive; RGS8-Gao: inactive; RGS7-Gao reg: inactive

Results for O=c1[nH]cnc(O)c1C(c1cccc([N+](=O)[O-])c1)c1c(O)nc[nH]c1=O ?
RGS4-Gao reg: inactive; RGS16-Gao: inactive; Avidin bead fluor: inactive; RGS8-Gao: inactive; RGS7-Gao reg: inconclusive

Results for O=C(CN1C(=O)NC2(CCCC2)C1=O)Nc1nc(-c2ccc(F)cc2)cs1 ?
GSH fluor: inactive; RGS4-Gao reg: inactive; RGS16-Gao: inactive; Avidin bead fluor: inactive; RGS8-Gao: inactive; RGS7-Gao reg: inactive

Results for COc1cc(OC)c(OC)cc1/C=N/N(C)c1ccccc1 ?
GSH fluor: inactive; RGS4-Gao reg: inactive; RGS16-Gao: inactive; Avidin bead fluor: 54; RGS8-Gao: inactive; RGS7-Gao reg: inactive

What do the screens show for `CC(Oc1ccccc1)C(=O)Nc1nnc(C2CCCCC2)s1` (configuration not stated)?
GSH fluor: inactive; RGS4-Gao reg: inactive; RGS16-Gao: inactive; Avidin bead fluor: inactive; RGS8-Gao: inactive; RGS7-Gao reg: inactive

How did COc1ccc2occ(C(=O)c3ccccc3)c2c1 do in these assays?
GSH fluor: inactive; RGS4-Gao reg: inactive; RGS16-Gao: inactive; Avidin bead fluor: inactive; RGS8-Gao: inactive; RGS7-Gao reg: inconclusive

How did CCN(CC)C(=O)C(=O)Nc1ccc(F)c(Cl)c1 do in these assays?
GSH fluor: inactive; RGS4-Gao reg: inactive; RGS16-Gao: inactive; Avidin bead fluor: inactive; RGS8-Gao: inactive; RGS7-Gao reg: inconclusive
